Screening results: PubChem, National Center for Advancing Translational Sciences (NCATS)
An excerpt weighted towards active compounds, which were near 2.4% of everything screened.
Pol eta inh = DNA polymerase eta (human) inhibition. Q9Y253. recombinant Pol eta, fluorescent DNA replication assay. Potency, µM (highest dose often 114 µM), for inactives: at the top dose activity change, negative = inhibition, most hits filed as inhibitors. actives 1.2% (n = 390,000). AID 588591; also: % is scaled to controls: 0 for no effect and ±100 for the full control effect
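Pol eta (10 nM) was preincubated with compounds for 15 min at room temperature, after which fluorescent replication substrate (50 nM final) was added to start the reaction. Fluorescence was read kinetically at 0 and 10 min.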
FEN1 inhibitor = human FEN1 inhibition. Recombinant FEN1 flap cleavage, fluorescence, 15 min. Potency, µM (titrated, usually from 114 µM), for the others: at the top dose activity change, negative = inhibition, hits mostly inhibitors. actives 0.35% (n = 390,000); also: % is scaled to controls: 0 for no effect and ±100 for the full control effect; nearly all actives have a fitted effect of over 65% in size
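Steps: FEN1 (10 nM) dispensed; compound added by pin tool; 15 min at room temperature; substrate added to 50 nM final; reads at 0 min and 15 min; data normalized and fitted (four-parameter Hill).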
POLI inh = blocks human DNA polymerase iota activity. Q9UNA4. Potency, µM (doses to about 115 µM), without a hit: at the highest dose activity, negative = inhibition, hits mostly inhibitors. actives 1% (n = 390,000). Pol iota fluorescent replication assay, 10 min. AID 588590
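Fluorescent replication assay read twice, at 0 min and 10 min after adding 50 nM (final) substrate. Enzyme (10 nM) and compounds were first incubated 15 min at room temperature; enzyme-free buffer wells were negative controls.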
Pol kappa inh = blocks human DNA polymerase kappa activity. Q9UBT6. purified Pol kappa, fluorescent DNA synthesis assay, 10 min. Potency, µM (highest dose often 107 µM), for inactives: at the highest dose activity, negative = inhibition, actives largely listed as inhibitors. actives 0.53% (n = 400,000). AID 588579; also: % is scaled to controls: 0 for no effect and ±100 for the full control effect
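10 nM Pol kappa preincubated 15 min at room temperature with compounds, then reaction started with substrate at 50 nM final. Fluorescence read kinetically at 0 and 10 min; buffer-only wells served as negative control.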
WRN helicase inh = blocks human WRN helicase; Q14191; WRN helicase unwinding, fluorescent forked duplex, kinetic; actives 0.46% (n = 360,000); Potency, µM (titrated, usually from 114 µM), inactives show top-dose activity change, negative = inhibition, hits mostly inhibitors; also: % is scaled to controls: 0 for no effect and ±100 for the full control effect; nearly all actives have a fitted effect of over 55% in size
Target sequence (Q14191 whole entry, looked up): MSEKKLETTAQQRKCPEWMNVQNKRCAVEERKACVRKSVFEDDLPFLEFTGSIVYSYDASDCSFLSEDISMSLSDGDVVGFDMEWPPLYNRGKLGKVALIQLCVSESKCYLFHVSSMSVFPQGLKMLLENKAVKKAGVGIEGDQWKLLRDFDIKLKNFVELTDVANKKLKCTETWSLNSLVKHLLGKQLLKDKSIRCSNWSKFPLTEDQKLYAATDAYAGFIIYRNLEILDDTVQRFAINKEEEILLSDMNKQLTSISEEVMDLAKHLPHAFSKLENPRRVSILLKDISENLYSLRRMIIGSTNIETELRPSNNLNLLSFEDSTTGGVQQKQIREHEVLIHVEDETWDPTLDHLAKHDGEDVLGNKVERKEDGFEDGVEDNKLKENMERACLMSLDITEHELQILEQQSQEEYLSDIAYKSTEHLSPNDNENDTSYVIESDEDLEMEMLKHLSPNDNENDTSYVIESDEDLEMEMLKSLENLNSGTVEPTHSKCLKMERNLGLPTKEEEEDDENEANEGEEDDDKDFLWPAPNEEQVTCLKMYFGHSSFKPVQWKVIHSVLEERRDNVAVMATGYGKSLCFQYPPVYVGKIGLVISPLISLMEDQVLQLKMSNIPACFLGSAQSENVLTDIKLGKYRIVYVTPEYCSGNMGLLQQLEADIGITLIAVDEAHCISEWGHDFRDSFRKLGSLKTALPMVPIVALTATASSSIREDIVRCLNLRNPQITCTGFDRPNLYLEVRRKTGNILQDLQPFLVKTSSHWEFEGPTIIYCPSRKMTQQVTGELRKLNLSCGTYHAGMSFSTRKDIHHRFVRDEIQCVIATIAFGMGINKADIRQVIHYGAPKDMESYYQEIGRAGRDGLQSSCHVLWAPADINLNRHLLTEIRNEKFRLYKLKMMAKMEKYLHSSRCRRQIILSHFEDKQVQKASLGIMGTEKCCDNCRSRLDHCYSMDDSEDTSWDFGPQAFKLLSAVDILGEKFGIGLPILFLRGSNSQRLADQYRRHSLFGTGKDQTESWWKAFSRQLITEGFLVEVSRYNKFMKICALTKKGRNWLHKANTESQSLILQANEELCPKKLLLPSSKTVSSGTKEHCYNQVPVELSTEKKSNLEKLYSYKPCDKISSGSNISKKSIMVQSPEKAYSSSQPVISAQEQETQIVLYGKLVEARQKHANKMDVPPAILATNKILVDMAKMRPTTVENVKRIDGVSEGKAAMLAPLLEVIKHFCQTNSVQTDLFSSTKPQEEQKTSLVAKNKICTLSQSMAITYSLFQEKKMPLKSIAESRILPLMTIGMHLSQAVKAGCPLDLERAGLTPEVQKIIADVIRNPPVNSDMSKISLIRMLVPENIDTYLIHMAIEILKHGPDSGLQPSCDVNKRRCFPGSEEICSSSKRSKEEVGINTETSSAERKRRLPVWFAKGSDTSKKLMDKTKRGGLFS
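WRN at 20 nM final preincubated with compound 15 min at room temperature; reaction started with 100 nM fluorophore/quencher forked duplex oligonucleotide and 2 mM ATP final. Unwinding followed kinetically by red fluorescence (ex 525, em 598 nm).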
POLB inh = blocks human DNA polymerase beta activity | P06746 | Pol beta primer extension/strand displacement, fluorescence kinetic | Potency, µM (highest dose often 114 µM), for the others: at the top dose activity change, negative = inhibition, actives largely listed as inhibitors | actives 1.3% (n = 340,000) | AID 485314; also: % is scaled to controls: 0 for no effect and ±100 for the full control effect
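Human Pol beta at 10 nM; strand-displacement substrate 50 nM final. Compound exposure 15 min at room temperature before start, reaction 10 min at room temperature.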
Numbers without * were called inactive; ? = inconclusive; . = no result shown; ! = not active in a repeat; [ ] = another dose, or the depositor's remark. Calls follow the shape of the dose curve; as a rule, active = well fitted curve in the direction sought with a large enough effect; inconclusive = small, poorly fitted or top-dose-only effect, or another doubt; inactive = no such curve, though single readings can be large; an effect the other way counts as inactive or inconclusive. Potency is read from the fitted curve at half-maximal effect.

SMILES	Pol eta inh	FEN1 inhibitor	POLI inh	Pol kappa inh	WRN helicase inh	POLB inh
O=C1CC(c2ccco2)CC(O)=C1C=Nc1ccccc1-c1ccccc1 (configuration not stated)	-4%	-11%	?	-3%	-7%[57.1 µM]	-5%
CCOC(=O)N1CCN(Cc2nc3cc(NC(=O)c4ccc([N+](=O)[O-])cc4)ccc3n2C(C)C)CC1	-10%	-6%	-14%	6%	.	1%
CC[n+]1ccccc1/C=C1\Sc2ccc(C)cc2N1C	-9%	4%	?	3%[60.1 µM]	-18%	71µM*
COc1ccc(C=C(C#N)C(=O)c2ccccc2)cc1	.	.	.	.	-12%	.
O=c1cc(-c2ccc(O)cc2)oc2c(C3OCC(O)C(O)C3O)c(O)c(C3OC(CO)C(O)C(O)C3O)c(O)c12 (configuration not stated)	7.9µM*	?	?	50µM*	-2%	18µM*
CCc1ccc(CNC(=O)C2CCCN(c3nnc(C)c4c(C)n(-c5ccccc5)nc34)C2)cc1 (configuration not stated)	?	20%	33%	-2%	1%	50µM*!
CC(Oc1ccccc1)C(=O)N[C@@H]1C(=O)N2C(C(=O)O)C(C)(C)S[C@H]12 (some centres not stated)	.	0%	19%	-20%	.	.
Cc1ccc2c(/C=C/c3ccc(N(C)C)cc3)ccnc2c1C	.	-8%	-2%	3%	.	.
CCCCC/C=C\C=C\[C@H](O)CCCCCCCC(=O)O	.	.	.	6%[19.4 µM]	.	.
O=C(N/N=C/c1ccc(OC(F)F)cc1)c1ccc(Br)cc1	-14%	0%	-14%	-3%	-6%	79µM*
Cc1ccc2c(c1)ncc[n+]2CC(=O)c1ccc(Cl)cc1Cl	.	-20%	-25%	-8%	.	.
COCCOC(=O)C1=C(C)NC(=O)NC1c1ccc(OC(=O)c2ccco2)c(OC)c1 (configuration not stated)	3%	2%	2%	-14%	2%	2%
Cc1ccccc1CSCC(=O)NNC(=S)NCC1CCCO1 (configuration not stated)	-11%	-14%	89µM*	-33%	-25%	?
O=c1c2c([nH]c3ccccc13)C(=C1CCCC1)CC2	20µM*	-7%	?	40µM*	50µM*	32µM*
Cc1ccc(-c2nc3ccccc3s2)cc1NC(=S)NC(=O)/C=C/c1ccco1	20µM*	10%	?	-7%	?	?
O=C(O)C1C2C=CC(C2)C1C(=O)Nc1ccccc1Br (configuration not stated)	?	7%	-11%	-4%	-12%[11.6 µM]	89µM*
Cc1cccc(N2CSC3=C(C#N)C(c4ccc(C)o4)CC(=O)N3C2)c1 (configuration not stated)	.	.	.	.	.	5µM*
COc1cc(OC)cc(C(=O)Nc2cccc(-c3cn4ccsc4n3)c2)c1	-13%	0%	-7%	-7%[60.1 µM]	.	4%
COc1ccc(C2Nc3ccccc3C(=O)N2Cc2ccco2)cc1COc1c(C)cccc1C (configuration not stated)	.	-13%	25µM*	-16%	.	.
O=c1c2ccccc2n2c(-c3ccccc3F)nnc2n1CCc1ccccc1	5%	-16%	5%	-10%	.	-21%
COc1ccc(/C=C2\SC(=Nc3ccccc3OC)NC2=O)cc1	79µM*	-2%	?	2%	-10%	5%
NS(=O)(=O)c1ccc(N/N=C/c2ccc(O)cc2O)c([N+](=O)[O-])c1	?	-24%	50µM*	?	?	25µM*
CCN(CC)c1ccc2c(C)c(Cl)c(=O)oc2c1	0%	-6%	9%	-24%	-8%	-11%
COc1ccc(C2C(C(C)=O)=C(C)N=c3s/c(=C\c4ccco4)c(=O)n32)c(OC)c1 (configuration not stated)	2%	-14%	?	-32%	-12%	35µM*
CN(C)c1ccc(C(=C2C=CC(=[N+](C)C)C=C2)c2ccccc2)cc1	.	.	.	-11%[12 µM]	.	.
SMILES	Pol eta inh	FEN1 inhibitor	POLI inh	Pol kappa inh	WRN helicase inh	POLB inh
CN(Cc1ccco1)c1nc(-c2ccccc2C(F)(F)F)nc2ccccc12	.	.	.	-8%[60.1 µM]	.	.
Cc1ccc2nc(-c3ccc(N=Nc4cc(S(=O)(=O)O)c5ccccc5c4O)cc3)sc2c1S(=O)(=O)O	.	7.1µM*	25µM*	20µM*	.	.
O=c1cc(-c2ccc(O)c(O)c2)oc2cc(OC3OC(CO)C(O)C(O)C3O)cc(O)c12 (configuration not stated)	.	.	.	0.89µM*	.	.
Cc1cc2n(n1)CCCN2C(=O)Nc1ccc(Cl)cc1	-18%	-5%	13%	-3%[60.1 µM]	.	-15%
Clc1ccc(/C=C/c2ccncc2)cc1Cl	.	-3%	1%	0%	.	.
COc1cc(C2CC(=O)c3c(O)cc(O)cc3O2)ccc1O (configuration not stated)	-24%	-7%	24%	11%	3%	?
NC(=O)c1ccsc1NC(=O)CSc1nnc2ccccn12	?	16%	?	-21%	-7%[11.6 µM]	25µM*
O=C1NC(=O)/C(=C/c2cc3c(cc2Br)OCO3)S1	-12%	-8%	?	0%	-24%	-18%
C/C=C\C=C/C(=O)Nc1cccc(C2=NOC3(C2)C[C@H](C(N)=O)N(C(=O)Cc2ccc([N+](=O)[O-])cc2)C3)c1 (some centres not stated)	-16%	-17%	25µM*	-10%	-13%	-8%
COc1ccccc1CCNC(=O)c1ccc2nc[nH]c2c1	?	-8%	1%	-11%	-6%	45µM*
c1ccc2c(-c3ccncc3)c[nH]c2c1	-17%	-10%	-5%	-12%	-13%	-2%
Cc1[nH]c2c(ccc3cccnc32)c1C	-18%	0%	65%	-6%	2%	1%
Oc1ccc(Nc2nc(-c3ccc4ccccc4c3)cs2)cc1	.	.	.	.	.	-30%
Clc1nc(Oc2ccccc2)nc(-c2cn(-c3ccccc3)c3ccccc23)n1	-12%	-23%	1%	12%	-11%	-29%
c1ccc(CNc2ncncc2-c2ccoc2)cc1	.	.	.	1%[60.1 µM]	.	.
Cc1c(Cc2ccccc2)c(=O)oc2cc(O)ccc12	-1%	-8%	10%	-21%	-8%	-25%
